Bioassay records (PubChem)
The list is not random: actives were taken first. Their share in the collection is about 1.6%.
HTR5A ag = activates human HTR5A in OPRM1-OPRD1 agonist counter-screen. P47898. HTR5A agonist assay, luminescence, cell-based. activation, % at 9.3 µM. 0.61% of 340,000 active. AID 504692; in the data active means activation mostly above about 9.5%, no sharp cut-off; inactive means mostly below about 7.6%;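 further: 0% = cells with vehicle only and 100% = reference agonist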
Target sequence (P47898 whole entry, looked up): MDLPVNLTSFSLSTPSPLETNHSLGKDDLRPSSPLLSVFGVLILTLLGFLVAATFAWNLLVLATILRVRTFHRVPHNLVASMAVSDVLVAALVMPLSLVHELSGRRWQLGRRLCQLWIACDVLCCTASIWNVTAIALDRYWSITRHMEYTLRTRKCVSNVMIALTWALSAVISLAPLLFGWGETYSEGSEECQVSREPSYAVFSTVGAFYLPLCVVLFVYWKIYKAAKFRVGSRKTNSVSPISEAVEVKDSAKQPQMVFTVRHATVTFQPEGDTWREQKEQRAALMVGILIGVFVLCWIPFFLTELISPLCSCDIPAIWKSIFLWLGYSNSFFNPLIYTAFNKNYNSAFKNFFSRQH
HTR5A inv ctr = counter-screen for OPRM1-OPRD1 inverse agonists: human HTR5A inverse agonism; P47898; HTR5A cell line, luminescence; inhibition, % at 9.3 µM; 0.083% of 340,000 active; AID 504634; in the data active means inhibition mostly above about 23%, no sharp cut-off; inactive means mostly below about 18%;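 further: 0% = cells with DMSO and 100% = no-cell wells with DMSO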
MOR-DOR inv ag = mu-delta opioid heterodimer inverse agonism; P35372+P41143; cell-based MOR-DOR heterodimer luminescence; inhibition, % at 9.3 µM; 0.21% of 340,000 active; in the data active means inhibition above about 22%, passing the limit was not always enough;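 further: 0% = cells with DMSO and 100% = wells without cells with DMSO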
OPRM1-OPRD1 ag = OPRM1-OPRD1 heterodimerization agonism. P35372+P41143. cells, luminescence. activation, % at 9.3 µM. 0.3% of 340,000 active; in the data active means activation above about 18%;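 further: 0% = vehicle-treated cells and 100% = reference agonist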
HTR2A ag = activates the mouse 5-HT2A serotonin receptor; P35363; CHO-K1 mHTR2A beta-arrestin complementation, luminescence; percent of 30 µM serotonin response; activation, % at 7.6 µM; 0.66% of 360,000 active; AID 624169;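 active means activation above a run cutoff, the mean activation of all tested compounds plus 3 SD, cut at about 14% in these data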;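 further: 0% = plate median of compound wells and 100% = 30 µM serotonin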
MOR ag counter = counter-screen for mouse HTR2A agonists: human mu opioid receptor agonists | activation, % at 9.3 µM | U2OS OPRM1 beta-arrestin PathHunter, luminescence; DMSO 0%, DAMGO 9.3 µM 100% | AID 624380 | shares compounds with HTR2A ag | 5.3% of 2,300 active;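 active means mean activation above the mean of DMSO-only wells plus 3 SD, cut at about 0.5% in these data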
HTR2A ag conf = mouse HTR2A agonism confirmed; shares compounds with HTR2A ag; CHO-K1 PathHunter beta-arrestin recruitment, luminescence; DMSO 0%, 30 µM serotonin 100%; activation, % at 7.6 µM; 19% of 2,300 active;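 active means mean activation across triplicates above the hit threshold derived in the original primary screen, cut at about 15% in these data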
An asterisk follows results filed as active.

Results for N#Cc1c(N)nc(SCC(=O)OCc2ccccc2)c(C#N)c1-c1ccco1 ?
HTR5A ag: 0; HTR5A inv ctr: 0; MOR-DOR inv ag: 8; OPRM1-OPRD1 ag: -1; HTR2A ag: -1

How did COc1ccc(S(=O)(=O)N2CCOC2CNC(=O)C(=O)NCCc2ccccc2)cc1C (stereo not drawn) do in these assays?
HTR5A ag: 1; HTR5A inv ctr: -1; MOR-DOR inv ag: -2; OPRM1-OPRD1 ag: 0; HTR2A ag: 16*; MOR ag counter: -1; HTR2A ag conf: -5

What do the screens show for `CC(C)Cn1cc(-c2cccc3nccn23)cn1`?
HTR2A ag: 5

Results for COc1ccc(-c2nn(-c3ccccc3C)cc2CNCCc2cnc[nH]2)cc1F ?
HTR5A ag: -3; HTR5A inv ctr: 10; MOR-DOR inv ag: -42; OPRM1-OPRD1 ag: 9; HTR2A ag: -2

How did O=C(COc1cc(Cl)c(Cl)cc1Cl)Nc1cccc(O)c1 do in these assays?
HTR5A ag: -2; HTR5A inv ctr: 7; MOR-DOR inv ag: -40; OPRM1-OPRD1 ag: 8; HTR2A ag: 22*; MOR ag counter: 0; HTR2A ag conf: -1

What do the screens show for `CN[C@@H](CO)C(=O)NC[C@H]1O[C@@H](n2cc(C)c(=O)[nH]c2=O)C[C@@H]1O`?
HTR2A ag: -6

Results for Cc1ccc(S(=O)(=O)NC(=O)C2(C)CCN2C(=O)Cc2ccc(C(C)(C)C)cc2)cc1 (stereo not drawn) ?
HTR2A ag: -3

Results for CC1=C(C(=O)N2CCCCCC2)CC(CC(=O)NCCc2ccccn2)C(=O)N1Cc1ccc(F)cc1 (stereo not drawn) ?
HTR2A ag: 1

How did O=C(OCC1COC(c2ccccc2)(c2ccccc2)O1)c1ccccc1 (stereo not drawn) do in these assays?
HTR5A ag: -1; HTR5A inv ctr: 3; MOR-DOR inv ag: -23; OPRM1-OPRD1 ag: 5; HTR2A ag: -2

Results for CCCNC(=O)c1cc(C2CCCCN2C(=O)c2cc(OC)c(C)c(OC)c2)on1 (stereo not drawn) ?
HTR2A ag: 16*; MOR ag counter: -1; HTR2A ag conf: -4

What do the screens show for `O=C(NCc1ccccc1)C(c1ccc(-c2ccccc2)cc1)N1CCN(c2ccccc2F)CC1` (stereo not drawn)?
HTR2A ag: 1

What do the screens show for `O=C(Nc1cccc(Cl)c1)c1ccc2sc([C@H]3C[C@H](O)[C@@H](CO)O3)nc2c1`?
HTR2A ag: 9

Results for COc1cccc(C=Nc2ccc3c(c2)CCC3)c1O ?
HTR5A ag: -1; HTR5A inv ctr: 14; MOR-DOR inv ag: 11; OPRM1-OPRD1 ag: -2; HTR2A ag: 15*; MOR ag counter: -1; HTR2A ag conf: -3

Results for CC(C)[C@H](NC(=O)c1ccc(C(C)(C)C)cc1)C(=O)N1CCN(Cc2ccc3c(c2)OCO3)CC1 ?
HTR5A ag: 2; HTR5A inv ctr: -8; MOR-DOR inv ag: 3; OPRM1-OPRD1 ag: 0; HTR2A ag: 34*; MOR ag counter: 0; HTR2A ag conf: 70*

How did C[C@H]1CN([C@@H](C)CO)C(=O)c2cc(/C=C/c3ccccc3)cnc2O[C@H]1CN(C)C(=O)c1cccc(F)c1 do in these assays?
HTR2A ag: 17*; MOR ag counter: -1; HTR2A ag conf: -8

Results for COc1ccc([C@H]2CC(=O)C=C(c3cccc(CO)c3)C2)cc1 ?
HTR5A ag: 0; HTR5A inv ctr: -4; MOR-DOR inv ag: 10; OPRM1-OPRD1 ag: -2; HTR2A ag: 15*; MOR ag counter: -1; HTR2A ag conf: -4

How did COC(=O)CC1(C(=O)OC)Oc2ccc(Br)cc2C(=O)N1c1cc(Cl)c(Cl)cc1Cl (stereo not drawn) do in these assays?
HTR5A ag: 2; HTR5A inv ctr: -32; MOR-DOR inv ag: -28; OPRM1-OPRD1 ag: 6; HTR2A ag: 2
